Article PMC5540273 (PLoS ONE, 2017)

Assays:
Details in all cases: concentration: 1 μM, replicates: in singlicate; n = 1
[1] = test system: NEK3
[2] = test system: NEK4
[3] = test system: NEK5
[4] = test system: NEK6
[5] = test system: NEK7
[6] = test system: NEK9
[7] = test system: T1, NIK
T1 construct: gene MAP3K14

[8] = test system: T2, NIM1
T2 construct: gene MGC42105

[9] = test system: NLK
[10] = test system: T3, OSR1
T3 construct: gene OXSR1

[11] = test system: PAK1
[12] = test system: PAK2
[13] = test system: PAK3
[14] = test system: PAK4
[15] = test system: PAK6
[16] = test system: PAK7
[17] = test system: T4, PCTK1
T4 construct: gene CDK16

[18] = test system: T5, PCTK2
T5 construct: gene CDK17

[19] = test system: T6, PCTK3
T6 construct: gene CDK18

[20] = test system: PDGFRA
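Note: KINOMEscan kinase panel screen.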

SMILES	%Inh [1] [%]	%Inh [2] [%]	%Inh [3] [%]	%Inh [4] [%]	%Inh [5] [%]	%Inh [6] [%]	%Inh [7] [%]	%Inh [8] [%]	%Inh [9] [%]	%Inh [10] [%]	%Inh [11] [%]	%Inh [12] [%]	%Inh [13] [%]	%Inh [14] [%]	%Inh [15] [%]	%Inh [16] [%]	%Inh [17] [%]	%Inh [18] [%]	%Inh [19] [%]	%Inh [20] [%]
FC(F)(F)c1ccc(-c2cc(-c3c[nH]nc3-c3ccccn3)ccn2)cc1 [GW599550]	4	0	0	0	6	52	0	11	22	0	11	28	32	0	0	0	0	11	25	11
Cc1ccc(NC(=O)c2cccc(C#N)c2)cc1-c1ccc(C(=O)Nc2ccncc2)cc1 [GSK1398463]	25	18	11	0	0	4	0	8	1	31	16	21	0	0	0	1	2	0	18	86
O=c1cc(N2CCOCC2)nc2n(Cc3cccc(Cl)c3)ccn12 [GSK2296823]	3	16	2	0	2	3	13	0	0	7	6	10	0	0	0	53	5	0	17	0
O=C(NCCCN1CCCC1=O)c1cnc(NCc2cc(Cl)ccc2Cl)nc1NC1CCNCC1	37	0	0	0	0	0	0	0	2	0	5	0	0	3	0	0	0	0	10	0
Nc1nc(-c2ccc3c(N)n[nH]c3c2)cc(N2CCC[C@@H](C(=O)Nc3ccccc3)C2)n1.O=C(O)C(F)(F)F.O=C(O)C(F)(F)F [GSK2288359]	2	0	13	0	0	15	0	8	0	3	2	0	27	0	0	6	14	8	0	15
CSc1nn2c(=O)cc(N3CCOCC3)nc2n1Cc1cccc(Cl)c1Cl [GSK2347225]	1	0	18	17	37	47	0	21	21	6	13	13	15	0	0	26	15	0	0	0
FC(F)(F)c1ccc(-c2nn3ncccc3c2-c2ccnc(Nc3cccc(C(F)(F)F)c3)n2)cc1 [GW828205]	15	0	0	0	0	0	0	0	10	0	37	30	0	7	20	0	0	0	0	0
CCc1nc(-c2cccc(N(C)S(=O)(=O)c3ccccc3)c2)c(-c2ccnc(Nc3ccc(N4CCN(C(C)=O)CC4)nc3)n2)s1 [GSK1645895]	9	19	0	0	0	14	0	0	8	3	6	0	0	0	5	5	8	24	4	14
Cn1ccc2ncnc(Nc3ccc(Oc4cccc(Cl)c4)c(Cl)c3)c21	26	11	0	25	4	17	0	0	0	15	18	0	9	19	0	0	24	26	0	26
CN1CCC(n2cnc(-c3ccc(F)cc3)c2-c2ccnc(NC3CCNCC3)n2)CC1 [SB-229482]	9	0	0	12	1	21	0	54	52	0	0	14	13	8	11	10	0	0	10	11
